Screens: PubChem BioAssay, National Center for Advancing Translational Sciences (NCATS)
JMJD2A Tudor inh – blocks the human JMJD2A Tudor domain. O75164. AlphaScreen JMJD2A-Tudor / H3K4me3 peptide binding. Potency, µM (doses to about 114 µM), without a hit: at the top dose activity change, negative = inhibition, hits mostly inhibitors. 390,000 compounds, 4.4% hits. AID 504339; further: potency means the concentration at half of the fitted maximal effect; on the % scale 0 is the no-effect control and ±100 the full control effect; nearly all actives have a fitted effect of over 50% in size
G9a block – inhibitors of human histone lysine methyltransferase G9a; Q96KQ7; G9a H3K9 monomethylation, AlphaScreen, 2 h; 350,000 compounds, 8.8% hits; Potency, µM (titrated, usually from 102 µM), without a hit: top-dose activity, negative = inhibition, usual class: inhibitors; further: potency means the concentration at half of the fitted maximal effect; on the % scale 0 is the no-effect control and ±100 the full control effect; nearly all actives have a fitted effect of over 75% in size
Target sequence (Q96KQ7 913-1193 limits assumed): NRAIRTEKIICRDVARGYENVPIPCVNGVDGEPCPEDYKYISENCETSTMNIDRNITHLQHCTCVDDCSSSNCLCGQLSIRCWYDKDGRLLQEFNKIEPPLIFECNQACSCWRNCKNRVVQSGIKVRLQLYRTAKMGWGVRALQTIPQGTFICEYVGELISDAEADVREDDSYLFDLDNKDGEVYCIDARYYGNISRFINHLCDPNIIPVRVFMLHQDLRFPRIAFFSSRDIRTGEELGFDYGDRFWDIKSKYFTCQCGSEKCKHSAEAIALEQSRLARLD
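Chemiluminescent proximity detection of H3K9 monomethylation, read after 10 min bead incubation in the dark. Reaction: 20 nM G9a, 500 nM biotin-H3K9 peptide, 20 uM SAM cofactor, 2 h, room temperature, following 15 min enzyme-compound preincubation.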
HP1b binding inh – blocks HP1-beta chromodomain binding to methylated histone tails; P83916; AlphaScreen HP1-beta / biotin-H3K9me3 peptide binding; Potency, µM (doses to about 114 µM), for the others: at the highest dose activity change, negative = inhibition, hits mostly inhibitors; 390,000 compounds, 0.56% hits; AID 540317; further: potency means the concentration at half of the fitted maximal effect; nearly all actives have a fitted effect of over 70% in size
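Compound inhibition of the preformed complex between 50 nM HP1-beta and 50 nM biotinylated H3K9me3 peptide was read by AlphaScreen. Buffer was PBS pH 7.4 with 0.01% Tween-20. Incubations ran 30 min at room temperature, with 10 ug/mL donor/acceptor beads.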
PI5P4Ka inh – inhibitors of human PI5P4K alpha | 330,000 compounds, 1.2% hits | P48426 | max response, % | AID 652105 | PI5P4Kalpha enzyme, ADP-Glo luminescence, 60 min; hits give low values; active means max response of -50% or lower; inconclusive means between -30% and -50%; inactive means -30% or higher; further: value at the top dose of about 77 µM; on the % scale 0 is the no-effect control and ±100 the full control effect
Target sequence (P48426 whole entry, looked up): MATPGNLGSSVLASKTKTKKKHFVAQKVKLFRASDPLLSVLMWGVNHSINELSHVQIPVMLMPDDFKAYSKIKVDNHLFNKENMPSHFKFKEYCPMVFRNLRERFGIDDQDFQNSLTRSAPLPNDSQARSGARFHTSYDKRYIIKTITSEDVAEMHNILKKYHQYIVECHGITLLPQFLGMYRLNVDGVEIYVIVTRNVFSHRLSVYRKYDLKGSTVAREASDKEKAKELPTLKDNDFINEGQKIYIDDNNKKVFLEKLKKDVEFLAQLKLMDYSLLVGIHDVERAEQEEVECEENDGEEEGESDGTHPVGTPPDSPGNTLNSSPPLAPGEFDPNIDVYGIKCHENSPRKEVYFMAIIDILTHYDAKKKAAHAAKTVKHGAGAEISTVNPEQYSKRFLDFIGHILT
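Single end-point luminescence (ADP-Glo) quantified ADP from PI5P4Kalpha turnover; ATP 5 microM final, 1 h at RT, 0.1% CHAPS and 0.28 mM EGTA in HEPES pH 7.4.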
BAZ2B inh – BAZ2B (human) inhibition; 360,000 compounds, 4.4% hits; AlphaScreen BAZ2B-H3K14Ac peptide displacement; Potency, µM (top dose mostly 114 µM), for inactives: at the highest dose activity change, negative = inhibition, usual class: inhibitors; Q9UIF8; further: potency means the concentration at half of the fitted maximal effect; on the % scale 0 is the no-effect control and ±100 the full control effect; nearly all actives have a fitted effect of over 60% in size
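Protein-peptide AlphaScreen: BAZ2B 50 nM, b-H3K14Ac 50 nM, 1x PBS pH 7.4 + 0.01% Tween-20. Preincubation 30 min RT; cpd 30 min RT (top 110 uM); beads 20 min RT, light-protected.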
PLK1 PBD inh – blocks phosphopeptide binding to human PLK1 polo-box domain; Plk1 PBD binding of FITC phosphopeptide, fluorescence polarization; P53350; 360,000 compounds, 2.8% hits; Potency, µM, without a hit: max response, negative = inhibition, usual class: inhibitors; AID 720504; further: potency means the concentration at half of the fitted maximal effect; series mostly up to about 57 µM; on the % scale 0 is the no-effect control and ±100 the full control effect; nearly all actives have a fitted effect of over 65% in size
Starred values were filed as active, the others as inactive; [ ] = remark or other dose. Rows were chosen to be rich in hits. Some 12% of all compounds tested hit in one or more screens of this group. Unless noted, the call rests on the fitted dose curve; in most records, active means well fitted curve in the direction sought with a large enough effect; inconclusive means small, poorly fitted or top-dose-only effect, or another doubt; inactive means no such curve, though single readings can be large; an effect the other way counts as inactive or inconclusive.

Results for COc1cccc(CNC(=O)CSc2nnc3c(n2)[nH]c2ccccc23)c1 ?
JMJD2A Tudor inh: -3%; G9a block: -6%; HP1b binding inh: 5%; PI5P4Ka inh: -7; BAZ2B inh: -23%; PLK1 PBD inh: -9%

Results for Cc1cc(C(=O)c2cccs2)c(N)s1 ?
JMJD2A Tudor inh: inconclusive; G9a block: 40µM*; HP1b binding inh: inconclusive; BAZ2B inh: -55%; PLK1 PBD inh: 24µM*

What do the screens show for `CC(=O)C1=C(O)C(=O)N(Cc2cccnc2)C1c1ccc(O)cc1` (stereo not drawn)?
JMJD2A Tudor inh: -20%[11.4 µM]; G9a block: 50µM*; HP1b binding inh: 6%; PI5P4Ka inh: 1; BAZ2B inh: 79µM*; PLK1 PBD inh: 27µM*

How did COc1ccc(Nc2nc(=O)c3cc([N+](=O)[O-])ccc3s2)cc1 do in these assays?
JMJD2A Tudor inh: -21%; G9a block: inconclusive; HP1b binding inh: 42%; PI5P4Ka inh: -6; BAZ2B inh: 79µM*; PLK1 PBD inh: -20%

How did COc1ccc(C2=NO[C@@H]3C(=O)N(c4ccc5c(c4)OCCO5)C(=O)[C@H]23)cc1OC do in these assays?
JMJD2A Tudor inh: 25%; G9a block: -31%[12.7 µM]; HP1b binding inh: 16%; PI5P4Ka inh: -6; BAZ2B inh: 3%; PLK1 PBD inh: -8%

How did CC(=O)c1ccc(NC(=O)c2ccc(CN3C(=O)CCn4nc(C)cc43)cc2)cc1 do in these assays?
JMJD2A Tudor inh: -16%; G9a block: -26%[59 µM]; HP1b binding inh: 13%; BAZ2B inh: -15%

How did COC(=O)C(=Cc1ccncc1)c1cccc2ccccc12 do in these assays?
PI5P4Ka inh: -7; PLK1 PBD inh: 3%

How did COc1ccccc1N1CCN(c2nc3c(S(=O)(=O)c4ccccc4)nnn3c3ccc(Cl)cc23)CC1 do in these assays?
JMJD2A Tudor inh: -13%; G9a block: -9%[59 µM]; HP1b binding inh: 11%; BAZ2B inh: -7%

Results for CCOC(=O)c1ccc(NC(=O)CC(C)n2nc(C)cc2C)cc1 (stereo not drawn) ?
JMJD2A Tudor inh: -20%; G9a block: 5%[59 µM]; HP1b binding inh: 60%; BAZ2B inh: -14%

What do the screens show for `COc1ccc(C2OC34CCCCC3C(C#N)(C#N)C2(C#N)C(=N)O4)cc1` (stereo not drawn)?
JMJD2A Tudor inh: -22%; G9a block: 50µM*; HP1b binding inh: 33%; PI5P4Ka inh: 2; BAZ2B inh: -34%; PLK1 PBD inh: -26%

Results for COc1ccc(C(C#N)=C2C=CC(=NO)C(C)=C2Cl)cc1 ?
JMJD2A Tudor inh: 8.9µM*; HP1b binding inh: inconclusive; PI5P4Ka inh: -14; PLK1 PBD inh: -25%

How did O=C(C1=C(O)C(=O)N(c2nc3ccc(Cl)cc3s2)C1c1ccco1)c1ccco1 (stereo not drawn) do in these assays?
JMJD2A Tudor inh: 13µM*; G9a block: inconclusive; HP1b binding inh: 28µM*; PI5P4Ka inh: -74*; BAZ2B inh: 45µM*; PLK1 PBD inh: 21µM*

How did CN1CCc2c(sc3c2c(=O)n(-c2cccc(Cl)c2)c2nncn32)C1 do in these assays?
JMJD2A Tudor inh: -19%; HP1b binding inh: 24%; PI5P4Ka inh: -10; PLK1 PBD inh: inconclusive

Results for COC(=O)c1c(C)oc2ccc(N(C(=O)c3ccncc3)S(=O)(=O)c3cc(C)c(C)cc3C)cc12 ?
JMJD2A Tudor inh: -31%; G9a block: 10µM*; HP1b binding inh: 12%; BAZ2B inh: -26%

How did CCOc1ccc(C2/C(=C(\O)c3c(C)[nH]c(C(=O)OC)c3C)C(=O)C(=O)N2CCN(C)C)cc1 (stereo not drawn) do in these assays?
JMJD2A Tudor inh: 35µM*; G9a block: 45µM*; HP1b binding inh: 4%; BAZ2B inh: 0%; PLK1 PBD inh: inconclusive

Results for Nc1nonc1-c1nc2ccccc2n1CC(=O)N/N=C/c1ccc(-c2ccccc2C(=O)O)o1 ?
JMJD2A Tudor inh: -8%[11.4 µM]; G9a block: 45µM*; HP1b binding inh: 8%; PI5P4Ka inh: -19; BAZ2B inh: 50µM*; PLK1 PBD inh: -20%

What do the screens show for `CCN(CC)S(=O)(=O)c1cccc(NC(=O)C2CC(=O)N(c3ccc4c(c3)OCCO4)C2)c1` (stereo not drawn)?
JMJD2A Tudor inh: -21%; G9a block: 50µM*; HP1b binding inh: -13%; PI5P4Ka inh: 1; BAZ2B inh: -3%; PLK1 PBD inh: 3%

How did O=C(/C=C/c1ccc(Br)cc1)NC(=O)c1ccccc1O do in these assays?
JMJD2A Tudor inh: -11%[57.1 µM]; G9a block: inconclusive; HP1b binding inh: -8%; PI5P4Ka inh: -3; BAZ2B inh: inconclusive; PLK1 PBD inh: -29%

Results for NC(=O)CC[C@@H]1NC(=O)[C@H](Cc2ccc(O)cc2)NC(=O)c2cc([N+](=O)[O-])cc(F)c2OCC[C@@H](C(N)=O)NC1=O ?
JMJD2A Tudor inh: -25%; G9a block: inconclusive; HP1b binding inh: 6%; PI5P4Ka inh: -1; BAZ2B inh: -11%; PLK1 PBD inh: -13%

Results for Cc1ccc(Nc2nc(C#N)nc(NC3CCCC3)n2)cc1 ?
JMJD2A Tudor inh: -16%

What do the screens show for `COc1ccc(C(CNC(=O)c2cccc(S(=O)(=O)N(C)c3ccccc3)c2)N2CCCC2)cc1` (stereo not drawn)?
JMJD2A Tudor inh: -35%; G9a block: -46%[12.7 µM]; HP1b binding inh: 18%; PI5P4Ka inh: -4; BAZ2B inh: -2%; PLK1 PBD inh: -11%

Results for CCCCn1c(CCn2nc(C)c(Br)c2C)n[nH]c1=S ?
JMJD2A Tudor inh: 28µM*; G9a block: inconclusive; HP1b binding inh: 6%; BAZ2B inh: -3%; PLK1 PBD inh: -8%

Results for C=CCNC(=O)/C(C#N)=C/c1c(C)nn(-c2ccccc2)c1Cl ?
JMJD2A Tudor inh: -13%; G9a block: -26%[59 µM]; HP1b binding inh: 46%; PI5P4Ka inh: -2; BAZ2B inh: -2%; PLK1 PBD inh: -17%

How did CC(C)OCCOc1ccc2oc(-c3ccco3)cc(=O)c2c1 do in these assays?
JMJD2A Tudor inh: inconclusive; G9a block: -3%[59 µM]; HP1b binding inh: inconclusive; PI5P4Ka inh: inconclusive; BAZ2B inh: 56µM*; PLK1 PBD inh: -9%

Results for Cc1ccccc1/C=N/n1c(COc2ccccc2)n[nH]c1=S ?
JMJD2A Tudor inh: -7%; G9a block: 2µM*; HP1b binding inh: -2%; PI5P4Ka inh: 1; BAZ2B inh: -1%; PLK1 PBD inh: inconclusive

How did Cc1ccc(NC(=O)Nc2nnc(-c3ccncc3)s2)cc1C do in these assays?
JMJD2A Tudor inh: -24%; G9a block: -5%; HP1b binding inh: 46%; PI5P4Ka inh: -2; BAZ2B inh: -16%; PLK1 PBD inh: -3%

Results for CCN(CC)C(=O)C1CCCN(C/C=C/c2ccccc2)C1 (stereo not drawn) ?
JMJD2A Tudor inh: 4.5µM*; G9a block: 10µM*; HP1b binding inh: inconclusive; BAZ2B inh: 56µM*; PLK1 PBD inh: 1%

What do the screens show for `CN=c1c([N+](=O)[O-])nn(-c2ccc3c(c2)OCCO3)n1O`?
JMJD2A Tudor inh: -14%[11.4 µM]; G9a block: inconclusive; HP1b binding inh: 7%; PI5P4Ka inh: 2; BAZ2B inh: -29%; PLK1 PBD inh: 24µM*
